Among the test systems are NCI-H23 lung; NCI-H226 lung; NCI-H322M lung; HOP-62 NSCLC; NCI-H460 lung; HOP-92 NSCLC; NCI-H522 lung; A549/ATCC NSCLC; 786-0 renal; COLO 205 colon; DU-145 prostate; K-562 leukemia; MALME-3M melanoma; MDA-MB-231 breast; RXF 393 renal; SF-268 CNS; SF-295 CNS; SF-539 CNS; UACC-257 melanoma; M14 melanoma.
Holding throughout (assay): NCI-60 one-dose screen, 48 h (100 = growth as untreated, 0 = no growth, -100 = all killed)
Common to all, as to conditions: 10 µM unless noted

Structures are written as SMILES. Compounds without any hit were thinned out: in the full panel of roughly 83,000, 20% have a hit.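 Cell lines were cultured in 96-well plates, exposed to a single compound concentration, and assessed for percent growth 48 hours later.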 Values without a mark were called inactive. Active and inactive are the calls of the source. Rule for the calls: active = growth percent below 10; inactive = the rest.

In the case of `Fc1ccc(Nc2ncnc3ccc(-c4cnc5[nH]ccc5c4)cc23)cc1Cl`, the growth with NCI-H23 lung was 36.1%; in the test on NCI-H226 lung, 4.94% (active); in the test with NCI-H322M lung it was 19.2%; in the test with HOP-62 NSCLC it was 29.1%; in the test with NCI-H460 lung it was -58.9% (active); in the test with HOP-92 NSCLC, -5.43% (active). The growth in the test with NCI-H522 lung was -33.3% (active); with A549/ATCC NSCLC, -50.1% (active); in the test with 786-0 renal, -44.1% (active); in the test with COLO 205 colon, 11%; in the test on DU-145 prostate, 40.4%; in the test with K-562 leukemia, 4.25% (active). In addition, the growth with MALME-3M melanoma is 2.95% (active); with MDA-MB-231 breast, -16.9% (active); in the test on RXF 393 renal it was -27.3% (active); in the test with SF-268 CNS it was 32.8%; in the test on SF-295 CNS it was -32.2% (active); in the test on SF-539 CNS, -73.2% (active). Moreover, the growth is 39.2% in the test with UACC-257 melanoma and 42.7% in the test on M14 melanoma.
In the case of `O=C1NN(C(=O)c2ccc(Cl)cc2)C(c2ccccc2)=N/C1=C\c1cn(-c2ccccc2)nc1-c1ccccc1`, the growth in the test with NCI-H23 lung is 89.6%; in the test with NCI-H226 lung it was 106%; in the test on NCI-H322M lung, 94.7%; with HOP-62 NSCLC, 90.3%; in the test on NCI-H460 lung it was 99.5%; in the test on HOP-92 NSCLC, 94.6%. Further, the growth was 85% in the test with NCI-H522 lung; 88% in the test on A549/ATCC NSCLC; 90.7% with 786-0 renal; 109% with COLO 205 colon; 103% in the test with DU-145 prostate; 99.2% with K-562 leukemia. In addition, the growth was 77.7% in the test on MALME-3M melanoma; 92% in the test on MDA-MB-231 breast; 89.9% in the test with RXF 393 renal; 94.8% in the test with SF-268 CNS; 73.8% with SF-295 CNS; 94.1% in the test on SF-539 CNS. The growth in the test with UACC-257 melanoma was 92.8%; in the test with M14 melanoma it was 83.4%.
As for `S=C(S)NCCc1c[nH]c2ccccc12`, the growth with NCI-H23 lung is 99%; in the test on NCI-H226 lung, 66.5%; with NCI-H322M lung, 99.9%; with HOP-62 NSCLC, 106%; in the test with NCI-H460 lung, 103%; in the test with HOP-92 NSCLC it was 99.2%. In addition, the growth in the test on NCI-H522 lung was 79.8%; with A549/ATCC NSCLC, 99.4%; with 786-0 renal it was 100%; in the test on COLO 205 colon, 125%; in the test on DU-145 prostate, 107%; with K-562 leukemia it was 93.3%. Besides, the growth with MALME-3M melanoma was 99.1%; with MDA-MB-231 breast, 91.1%; in the test on RXF 393 renal it was 106%; with SF-268 CNS, 89.7%; with SF-295 CNS, 95.7%; in the test on SF-539 CNS it was 101%. The growth was 104% in the test with UACC-257 melanoma and 95.2% in the test on M14 melanoma.
Turning to `O=C(NS(=O)(=O)c1ccc2ccccc2c1)n1cc(-c2ccncc2)c(-c2ccc(Cl)c(O)c2)n1`, the growth in the test with NCI-H23 lung is 61.5%; with NCI-H226 lung, 84.9%; with NCI-H322M lung, 116%; with HOP-62 NSCLC, 92.1%; with NCI-H460 lung it was 89.7%; in the test with HOP-92 NSCLC it was 48.1%. For the same compound, the growth in the test on NCI-H522 lung is 61.5%; in the test on A549/ATCC NSCLC it was 78%; in the test on 786-0 renal, 99.1%; in the test with COLO 205 colon, 105%; with DU-145 prostate it was 113%; in the test with K-562 leukemia, 85.6%. The growth with MALME-3M melanoma is 17.1%; with MDA-MB-231 breast it was 49.6%; with RXF 393 renal, 52.9%; in the test on SF-268 CNS, 96.2%; in the test with SF-295 CNS, 91.1%; in the test on SF-539 CNS, 80.9%. Further, the values for the growth in the test on UACC-257 melanoma and in the test on M14 melanoma were 31.9% and 28.4%, respectively.
On to `O=C1/C(=C/c2ccc(Cl)cc2)CN(C(=O)CCN2CCC(=NO)CC2)C/C1=C\c1ccc(Cl)cc1`, for which the growth is -57% (active) with NCI-H23 lung; -20.5% (active) in the test with NCI-H226 lung; -75% (active) in the test on NCI-H322M lung; -80.1% (active) in the test with HOP-62 NSCLC; -67% (active) with NCI-H460 lung; -39.1% (active) in the test with HOP-92 NSCLC. For the same compound, the growth was -92.1% (active) in the test on NCI-H522 lung; 2.34% (active) in the test with A549/ATCC NSCLC; -76.9% (active) with 786-0 renal; -83.9% (active) in the test on COLO 205 colon; -89.2% (active) in the test on DU-145 prostate; -13.9% (active) with K-562 leukemia. Besides, the growth in the test on MALME-3M melanoma was -49.5% (active); in the test on MDA-MB-231 breast, -83.1% (active); with RXF 393 renal, -91.3% (active); with SF-268 CNS it was -60.1% (active); in the test on SF-295 CNS it was -76.3% (active); with SF-539 CNS, -84.5% (active). The growth is -76.7% (active) in the test on UACC-257 melanoma and -45.2% (active) with M14 melanoma.
Turning to `O=C(CCl)N(C1CCCCC1)C1CCCCC1`, the growth with NCI-H23 lung is 87.9%; in the test with NCI-H226 lung it was 105%; in the test on NCI-H322M lung, 98.8%; in the test with HOP-62 NSCLC, 119%; with NCI-H460 lung, 107%; in the test with HOP-92 NSCLC, 92.8%. Moreover, the growth is -36.8% (active) with NCI-H522 lung; 115% in the test on A549/ATCC NSCLC; 99.3% in the test on 786-0 renal; 109% in the test on COLO 205 colon; 112% in the test on DU-145 prostate; 104% in the test on K-562 leukemia. Further, the growth is 112% with MALME-3M melanoma; 120% in the test on MDA-MB-231 breast; 107% with RXF 393 renal; 103% in the test with SF-268 CNS; 98.3% with SF-295 CNS; 105% in the test with SF-539 CNS. In addition, the growth is 105% in the test with UACC-257 melanoma and 96.2% in the test with M14 melanoma.
As for `COc1ccc(Nc2nn3c(C)cc(C)nc3c2C(=O)Nc2ccc(C)cc2)c(OC)c1`, the growth was 92.7% in the test on NCI-H23 lung; 101% in the test on NCI-H226 lung; 92.8% in the test with NCI-H322M lung; 85.8% in the test with HOP-62 NSCLC; 101% with NCI-H460 lung; 87.1% with HOP-92 NSCLC. For the same compound, the growth with NCI-H522 lung is 88.6%; with A549/ATCC NSCLC it was 93.5%; in the test on 786-0 renal, 90.9%; in the test on COLO 205 colon it was 98.7%; in the test on DU-145 prostate, 113%; in the test with K-562 leukemia, 108%. The growth with MALME-3M melanoma was 124%; with MDA-MB-231 breast, 108%; in the test with RXF 393 renal, 107%; in the test on SF-268 CNS it was 100%; in the test on SF-295 CNS, 107%; in the test with SF-539 CNS, 102%. Besides, the results for the growth with UACC-257 melanoma and in the test with M14 melanoma were 98.6% and 101%, respectively.
Turning to `COc1ccc(C2C(C#N)=C(N)Oc3c2ccc2ccccc32)cc1` (stereo not given), the growth with NCI-H23 lung was 52.8%; with NCI-H226 lung it was 39.4%; with NCI-H322M lung, 67.8%; with HOP-62 NSCLC, 37.3%; with NCI-H460 lung, 14.6%; in the test on HOP-92 NSCLC, 48.4%. Also, the growth with NCI-H522 lung is 3.93% (active); with A549/ATCC NSCLC, 57.1%; in the test with 786-0 renal, 73.1%; in the test with COLO 205 colon, 91.1%; in the test with DU-145 prostate, 78.4%; in the test with K-562 leukemia, 19.6%. Also, the growth with MALME-3M melanoma was 47.9%; in the test on MDA-MB-231 breast it was 31.2%; with RXF 393 renal it was 36.5%; in the test on SF-268 CNS it was 50.5%; in the test with SF-295 CNS, 24.2%; in the test with SF-539 CNS, 25.6%. In addition, the growth with UACC-257 melanoma was 75.1%; in the test on M14 melanoma it was 30.2%.
